Compound activity deposited in PubChem by National Center for Advancing Translational Sciences (NCATS).
This is a sample that favours compounds with a hit; in the whole collection about 3.7% have one here.
Nrf2 activator: qHTS of Nrf2 Activators. AREc32 ARE-luciferase reporter (MCF7-derived line), luminescence, 24 h. Potency, µM (series often up to 46.1 µM), hits mostly activators. actives 0.31% (n = 410,000). AID 624171, 2012; also: nearly all actives have a fitted effect of over 65% in size
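Luminescent ARE reporter assay in AREc32_Fluc cells: overnight plating at 37 deg C, 24 hr compound incubation, Steady-Glo added, 30 min RT before reading.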
Nrf2 block: Nrf2 qHTS screen for inhibitors. actives 2.1% (n = 360,000). A549 ARE-Fluc reporter, luciferase luminescence, 18-24 h. AID 504444, 2011. Potency, µM (titrated, usually from 46 µM), usual class: inhibitors; also: nearly all actives have a fitted effect of over 60% in size
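In this cell-based qHTS, ARE-driven firefly luciferase in A549 cells reports Nrf2 activity; the luminescent signal after BugLite lysis is the measured value, with a prior CellTiter-Fluor read for cell health.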
ClpP mod: qHTS Assay for Activators of ClpP; Potency, µM (highest dose often 57.5 µM); AID 651965, 2013; actives 1.9% (n = 340,000); ATP-dependent Clp protease proteolytic subunit (Bacillus subtilis (strain 168)), P80244; purified B. subtilis ClpP, FRET peptide cleavage, 20 min; active = well fitted falling curve with a large enough effect; inconclusive = small, poorly fitted or top-dose-only effect; inactive = no such curve, though single readings can be large or run the other way; also: the source files actives as falling curves though it sought activators and does not explain the sign; nearly all actives have a fitted effect of over 65% in size
Target sequence (P80244 whole entry, looked up): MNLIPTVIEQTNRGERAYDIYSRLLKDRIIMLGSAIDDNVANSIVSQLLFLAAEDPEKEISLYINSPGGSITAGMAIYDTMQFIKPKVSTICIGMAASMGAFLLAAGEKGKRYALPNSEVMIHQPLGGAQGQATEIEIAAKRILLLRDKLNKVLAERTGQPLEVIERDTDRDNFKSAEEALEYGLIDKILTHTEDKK
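Purified B. subtilis ClpP, 10 microg/mL final in Tris/HCl pH8 with KCl, BSA, glycerol and Tween-20, cleaved an Abz/nitrotyrosine-quenched decapeptide. Fluorescence (ex 320, em 430) was read at 0 and 20 min at room temperature. Delta was normalized to 5.8 microM ADEP and DMSO/no-enzyme controls.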
miR-21 act: qHTS Assay for Modulators of miRNAs and/orActivators of miR-21. HeLa miR-21 FLuc reporter, luciferase, 48 h. Potency, µM (highest dose often 38.3 µM), most hits filed as activators. 340,000 tested, under 10 active;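 also: miR-21 action dims this reporter so a rising signal means less miR-21 action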
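Luminescence from a firefly luciferase reporter carrying a miR-21 binding site downstream, stably expressed under a CMV promoter in HeLa cells that make miR-21 endogenously, reports miRNA modulation after 48 h compound exposure up to approximately 40uM final.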
TCR act: Activators of T cell receptors: qHTS campaign. primary human leukocytes, anti-CD3, IL-2 HTRF, 48 h. Potency, µM (doses to about 9.22 µM), most hits filed as activators. 330,000 tested, under 10 active. AID 504894, 2011
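Human primary leukocytes + a-CD3 beads + cpd, 48 hr; IL-2 in supernatant by HTRF (ex 320nm / em 665nm). No co-stimulatory signal supplied.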
A549 tox: Nrf2 qHTS screen for inhibitors: counterscreen for cytotoxicity. AID 504648, 2011. actives 0.16% (n = 390,000). A549 ARE-Fluc cells, CellTiter-Fluor viability, 18-24 h. Potency, µM (top dose mostly 46 µM), most hits filed as inhibitors
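Cytotoxicity counterscreen: CellTiter-Fluor fluorescence was measured in A549 ARE_Fluc cells after 18-24 h of compound exposure in a concentration series. The subsequent BugLite luminescent read reports ARE-luciferase activity.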
Hits are given with their value; – = inactive; ? = inconclusive; · = no result given; ! = not active in a repeat; [ ] = another dose, or the depositor's remark. Unless noted, calls follow the shape of the dose curve; as a rule, active = well fitted curve in the direction sought with a large enough effect; inconclusive = small, poorly fitted or top-dose-only effect, or another doubt; inactive = no such curve, though single readings can be large; an effect the other way counts as inactive or inconclusive.

SMILES | Nrf2 activator | Nrf2 block | ClpP mod | miR-21 act | TCR act | A549 tox
Cc1ccc(S(=O)(=O)N2CCOCC2)cc1C(=O)NCCc1ccc(Cl)cc1 | – | – | · | · | – | –
N#Cc1c(-c2ccc(F)cc2)cc(-c2cccnc2)nc1N | – | – | ? | – | – | –
CN(C)CCN(Cc1ccco1)C(=O)c1cc2c(Cl)nc3ccccc3c2s1 | – | – | – | – | – | –
CCc1nnc(NC(=O)c2ccc(S(=O)(=O)N(CC(C)C)CC(C)C)cc2)o1 | – | 16µM | – | – | – | ?
O=C(CSCc1cccc(CSCC(=O)Nc2ccc3ccccc3c2)n1)Nc1ccc2ccccc2c1 | – | 13µM | – | ? | – | –
Cc1ccc(C2CC(=O)Nc3cc4c(cc32)OCCO4)cc1 (stereo unspecified) | – | ? | – | – | · | –
Cc1ccc(CCNC(=O)Cn2c(-c3cccs3)cc3ccccc32)cc1 | – | – | – | – | · | –
O=C(c1ccc(S(=O)(=O)N2CCCC2)cc1)N1CCC(CN2C(=O)c3cccc4cccc(c34)C2=O)CC1 | – | ? | · | – | – | –
C=CCN(CC=C)Cc1c(C)[nH]c2ccc(C(=O)OCC)cc2c1=O | – | – | 28.2µM | – | – | –
COc1ccc(-c2c3c(=O)n(C)c(=O)n(C)c3c3n2-c2ccccc2NC3c2ccco2)cc1 (stereo unspecified) | – | – | – | – | · | –
CCOC(=O)N1CCc2c(sc(NCc3cccc(F)c3)c2C(=O)Nc2ccc(OC)cc2OC)C1 | – | · | – | ? | · | –
COc1cccc(C(=O)Nc2nc(-c3ccc4c(c3)OCO4)cs2)c1 | – | 13µM | ? | – | – | –
Nc1ccc2nc(-c3cccs3)[nH]c2c1 | – | ? | 10µM | – | – | –
CCCCN1/C(=C/c2ccc3ccccc3[n+]2CC)Sc2ccccc21 | –[9.22 µM] | ? | · | ? | – | ?
COc1cccc(CNc2ncnc3ccc(-c4c(C)noc4C)cc23)c1 | – | 11.6µM | · | · | – | –
O=C(Nc1cccc(OCc2cc(=O)n3ccccc3n2)c1)c1ccccc1Br | – | · | – | – | · | –
Cc1cc(NS(=O)(=O)c2ccc(NC(=O)COc3cc(C)c(Br)cc3C(C)C)cc2)no1 | – | – | – | – | · | –
Cc1ncc(C[n+]2csc(CCO)c2C)c(N)n1 | – | 15µM! | – | – | – | ?
CCC1CCC2(C1)N=C(Nc1nc3ccccc3o1)NC1=C2C(=O)CCC1 (stereo unspecified) | · | ? | · | · | · | –
COc1cccc(Nc2nn3c(=O)c4ccccc4nc3s2)c1 | – | ? | · | · | – | –
CC(=O)Nc1ccc(S(=O)(=O)NC(CC(=O)N(C)Cc2ccccc2)C(C)C)cc1 (stereo unspecified) | – | – | 14µM | – | – | –
CCC(C)c1ccccc1OCCn1c(CCNC(=O)C2CCCCC2)nc2ccccc21 (stereo unspecified) | · | ? | – | · | · | –
Cc1cccn2cc(CNC(=O)CC3CCCC3)nc12 | – | – | 32µM | – | – | –
COc1ccc(C(=O)c2ccc([N+](=O)[O-])cc2)c(OC)c1OC | – | – | – | · | – | –
COC(=O)c1ccc(-c2ccco2)n1Cc1cccc(C)c1 | – | – | ? | – | – | –
SMILES | Nrf2 activator | Nrf2 block | ClpP mod | miR-21 act | TCR act | A549 tox
COc1ccc(-c2nc(CS(=O)CC(=O)NCCC3=CCCCC3)c(C)o2)cc1 (stereo unspecified) | – | – | – | – | – | –
Cc1cc(OCC(=O)N2CCN(c3cccc(Cl)c3)CC2)c2c(C)c(C)c(=O)oc2c1 | – | – | – | – | – | –
O=S(=O)(c1ccc2c(c1)OCCO2)N1CCN(S(=O)(=O)c2ccc(F)c(F)c2F)CC1 | · | – | · | · | · | –
CCOc1ccc(CCNC(=O)c2ccc3c(c2)c(C)c(C)n3C)cc1 | – | – | ? | – | · | –
CC1=C(C(=O)OC(C)C)C(c2cccnc2)C2=C(CCCC2=O)N1 (stereo unspecified) | – | – | 28µM | – | – | –
CCOc1ccc(N(CC)C(=O)c2cc3c(s2)-c2ccc(Cl)cc2SC3)cc1 | – | 16µM | – | – | · | ?
NC(=O)c1ccccc1NS(=O)(=O)c1ccc2c(c1)OCCO2 | – | – | 25µM | – | – | –
Oc1ccc(CCc2c(F)cccc2F)c2cccnc12 | · | ? | · | · | · | –
NC(=O)CSc1oc(-c2ccco2)nc1S(=O)(=O)c1ccc(Br)cc1 | – | – | – | – | – | –
CC(=O)[C@@]1(O)CC[C@H]2[C@@H]3C[C@H](C)C4=CC(=O)C=C[C@]4(C)[C@@]3(F)[C@@H](O)C[C@@]21C | – | ? | – | – | – | –
CCOC(=O)Nc1ccc2c(CN3C(=O)NC(CC)(CC)C3=O)cc(=O)oc2c1 | – | – | – | – | – | –
CC1=C(C(=O)OCC2CCCO2)C(c2ccncc2)C2=C(CCCC2=O)N1 (stereo unspecified) | – | – | 22µM | – | – | –
COc1ccc2[nH]cc(C(=O)CNc3nccs3)c2c1 | · | · | – | · | · | ·
COc1cccc(C(=O)OC(C)C(=O)Nc2ccc3c(c2)OCO3)c1 (stereo unspecified) | – | ? | – | · | – | –
O=C(N1CCN(Cc2ccccc2)CC1)C(Cl)(Cl)Cl | – | – | 12.6µM | – | – | –
CNc1oc(-c2ccc(OCc3ccccc3)cc2)nc1C#N | – | – | 35µM | – | – | –
Cc1[nH]c2ccc(Br)cc2c(=O)c1CN1CCCCC1 | – | – | – | – | – | –
O=C(O)c1ccccc1NS(=O)(=O)c1ccc2c(c1)OCCO2 | – | – | · | – | – | –
CCN1CCN(CCCNC(=O)Cn2c(-c3cccs3)cc3ccccc32)CC1 | – | – | 10µM | – | · | –
CCn1c(C(=O)NCc2ccc(F)cc2)cc2oc3ccccc3c21 | – | ? | – | – | · | –
CCC(=O)NC(Cc1ccccc1)c1ccc2c(c1)OCCCO2 (stereo unspecified) | – | – | 22µM | – | – | –
O=C(Nc1cccc(O)c1)C1CCCN1C(=O)OCc1ccccc1 (stereo unspecified) | – | · | 28µM | – | – | –
O=c1c2ccccc2nc(SCc2nnc(-c3ccccc3)o2)n1-c1ccc(F)cc1F | – | · | 25µM | – | – | –
C=CC[n+]1c(-c2ccc(OC)c(OC)c2)csc1NNC(=O)Nc1ccccc1 | – | 13µM | – | – | – | ?
Clc1ccc(Br)cc1-c1nc(-c2ccncc2)no1 | 4µM | ? | – | – | · | –
CN(C)CCNC(=O)c1ccc(-n2c(-c3ccccc3)cc3c2CCCC3)cc1 | 11µM | 23µM | – | – | · | –
O=C(c1ccc(N2CCCCC2)c([N+](=O)[O-])c1)N(Cc1ccccc1)c1ccccn1 | – | 16.4µM | – | – | – | –
O=S(c1ccccc1)C(c1ccccc1)c1ccccc1 (stereo unspecified) | – | – | 15.8µM | · | – | –
